# Laboratory results published in PubChem BioAssay (EPA / NIEHS).
# The source made the active and inactive calls. How the source made its calls: active means hit-call score of the fitted dose curve at least 0.9, where 1 is the maximum; inactive means score below 0.9.
# Experiments:
# [1] = biological target: Bile acid receptor (Homo sapiens) (UniProt Q96RI1); assay: ATG_IR1_CIS: Attagene CIS-FACTORIAL HepG2 Assay for human Nuclear Receptor Subfamily 1 Group H Member 4 (NR1H4), IR1 submotif (AID 2282946); settings: IR1 reporter transcription, actives raise or lower the signal
# Chain of Bile acid receptor (Homo sapiens) (Q96RI1 whole entry, looked up): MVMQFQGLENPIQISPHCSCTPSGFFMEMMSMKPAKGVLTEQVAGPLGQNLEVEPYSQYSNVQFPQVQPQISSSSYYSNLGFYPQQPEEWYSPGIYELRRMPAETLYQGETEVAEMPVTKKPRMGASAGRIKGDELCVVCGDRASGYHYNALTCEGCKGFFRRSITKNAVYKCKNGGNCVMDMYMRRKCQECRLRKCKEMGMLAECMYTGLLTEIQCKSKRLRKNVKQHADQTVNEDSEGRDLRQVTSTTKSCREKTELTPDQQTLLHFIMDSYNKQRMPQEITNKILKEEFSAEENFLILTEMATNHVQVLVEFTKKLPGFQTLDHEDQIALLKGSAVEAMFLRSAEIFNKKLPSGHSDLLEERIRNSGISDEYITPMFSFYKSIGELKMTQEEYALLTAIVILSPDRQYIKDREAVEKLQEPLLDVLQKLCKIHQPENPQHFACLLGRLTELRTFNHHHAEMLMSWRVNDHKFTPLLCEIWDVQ
# Outline: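 Readout: reporter transcript levels by RT-PCR with fluorescent capillary electrophoresis, from HepG2 cells transiently transfected with multiplexed cis-regulated reporters and dosed 24 h. Gain- or loss-of-signal fitted versus DMSO negative control.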
# [2] = ATG_GRE_CIS: Attagene CIS-FACTORIAL HepG2 Assay for human Glucocorticoid Response Elements (GRE) (AID 2282947); settings: HepG2 GRE cis-reporter, Attagene multiplex mRNA; actives raise or lower the signal
# Outline: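 Cells (HepG2) bearing transfected cis-promoter reporter transcription units were treated with chemical for 24 hours. Reporter mRNA was measured via RT-PCR with capillary electrophoresis, and activity was fitted in both directions relative to DMSO.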
# [3] = ATG_M_32_CIS: Attagene CIS-FACTORIAL HepG2 Assay for M32 Transcription Factor (Internal Marker) (AID 2282949); settings: HepG2 Attagene cis-factorial M32 reporter, mRNA; actives raise or lower the signal;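 further: background control marker of the multiplexed CIS panel rather than a real target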
# Outline: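 HepG2 transfectants (cis-regulated reporter transcription units) dosed 24 h. Reporter mRNA by RT-PCR plus CE, analysed as gain or loss relative to DMSO.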
# [4] = ATG_M_06_CIS: Attagene CIS-FACTORIAL HepG2 Assay for M06 Transcription Factor (Internal Marker) (AID 2282950); settings: HepG2 Attagene CIS-FACTORIAL M06 internal marker reporter; actives raise or lower the signal
# Outline: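 Cells (HepG2, transiently carrying cis-driven reporter units) receive chemical for 24 h before RNA isolation. Reporter cDNA is PCR-amplified, FAM-labelled by primer extension, HpaI-digested and sized on a capillary analyser.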
# [5] = biological target: Hypoxia-inducible factor 1-alpha (Homo sapiens) (UniProt Q16665); assay: ATG_HIF1a_CIS: Attagene CIS-FACTORIAL HepG2 Assay for human Hypoxia Inducible Factor 1 (HIF1A) (AID 2282951); settings: HepG2 Attagene cis-factorial HIF1a reporter transcription; actives raise or lower the signal
# Chain of Hypoxia-inducible factor 1-alpha (Homo sapiens) (Q16665 whole entry, looked up): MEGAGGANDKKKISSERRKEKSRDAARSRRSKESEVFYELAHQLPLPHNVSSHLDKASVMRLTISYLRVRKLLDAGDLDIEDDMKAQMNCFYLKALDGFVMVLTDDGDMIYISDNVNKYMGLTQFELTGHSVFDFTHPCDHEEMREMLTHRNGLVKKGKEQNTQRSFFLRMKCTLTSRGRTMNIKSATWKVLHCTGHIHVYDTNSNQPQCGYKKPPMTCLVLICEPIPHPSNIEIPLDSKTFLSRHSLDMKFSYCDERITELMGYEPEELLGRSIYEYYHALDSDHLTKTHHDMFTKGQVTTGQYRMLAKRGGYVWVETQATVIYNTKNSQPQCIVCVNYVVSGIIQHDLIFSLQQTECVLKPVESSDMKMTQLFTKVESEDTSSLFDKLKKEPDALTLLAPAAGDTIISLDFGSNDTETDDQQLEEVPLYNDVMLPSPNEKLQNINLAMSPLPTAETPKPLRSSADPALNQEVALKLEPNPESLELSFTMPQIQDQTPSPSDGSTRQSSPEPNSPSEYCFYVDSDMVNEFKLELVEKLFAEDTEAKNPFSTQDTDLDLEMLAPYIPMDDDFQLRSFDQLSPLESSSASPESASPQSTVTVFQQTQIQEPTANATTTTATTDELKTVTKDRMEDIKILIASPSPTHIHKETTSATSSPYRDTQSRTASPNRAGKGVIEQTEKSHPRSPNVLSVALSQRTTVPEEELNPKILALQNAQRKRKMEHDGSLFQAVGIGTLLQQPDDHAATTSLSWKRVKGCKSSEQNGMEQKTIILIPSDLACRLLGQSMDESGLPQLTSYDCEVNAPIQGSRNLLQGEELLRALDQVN
# Outline: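 Endogenous-TF cis reporter readout, human HepG2 cells, 24 h incubation; mRNA detected via RT-PCR and capillary electrophoresis fluorescence; DMSO-normalised bidirectional fitting.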
# [6] = biological target: Hepatocyte nuclear factor 6 (Homo sapiens) (UniProt Q9UBC0); assay: ATG_HNF6_CIS: Attagene CIS-FACTORIAL HepG2 Assay for human Hepatocyte Nuclear Factor 6 (HNF6) (AID 2282952); settings: HepG2 Attagene cis-factorial HNF6 reporter transcription; actives raise or lower the signal
# Chain of Hepatocyte nuclear factor 6 (Homo sapiens) (Q9UBC0 whole entry, looked up, the tested form may be a part): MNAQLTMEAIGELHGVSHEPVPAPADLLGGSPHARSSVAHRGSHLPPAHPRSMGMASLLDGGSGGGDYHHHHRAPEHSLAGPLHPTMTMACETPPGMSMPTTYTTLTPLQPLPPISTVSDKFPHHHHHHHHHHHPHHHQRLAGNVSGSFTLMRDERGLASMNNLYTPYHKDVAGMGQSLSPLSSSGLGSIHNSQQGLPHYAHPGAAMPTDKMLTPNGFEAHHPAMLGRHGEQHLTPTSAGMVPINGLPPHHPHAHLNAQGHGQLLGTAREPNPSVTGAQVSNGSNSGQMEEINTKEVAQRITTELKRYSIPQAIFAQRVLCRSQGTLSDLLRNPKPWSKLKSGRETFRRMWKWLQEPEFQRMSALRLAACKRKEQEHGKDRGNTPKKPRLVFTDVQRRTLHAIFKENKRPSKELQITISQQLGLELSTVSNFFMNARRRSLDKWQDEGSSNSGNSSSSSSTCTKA
# Outline: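 Readout: fluorescent reporter-transcript fragments resolved by capillary electrophoresis after RT-PCR, reflecting endogenous factor activity in transfected HepG2. Exposure 24 h. Gain or loss of signal fitted bidirectionally against DMSO.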
# [7] = biological target: Heat shock factor protein 1 (Homo sapiens) (UniProt Q00613); assay: ATG_HSE_CIS: Attagene CIS-FACTORIAL HepG2 Assay for human Heat Shock Transcription Factor 1 (HSE) (AID 2282953); settings: HepG2 HSE cis-reporter, Attagene RNA transcription; actives raise or lower the signal
# Chain of Heat shock factor protein 1 (Homo sapiens) (Q00613 whole entry, looked up): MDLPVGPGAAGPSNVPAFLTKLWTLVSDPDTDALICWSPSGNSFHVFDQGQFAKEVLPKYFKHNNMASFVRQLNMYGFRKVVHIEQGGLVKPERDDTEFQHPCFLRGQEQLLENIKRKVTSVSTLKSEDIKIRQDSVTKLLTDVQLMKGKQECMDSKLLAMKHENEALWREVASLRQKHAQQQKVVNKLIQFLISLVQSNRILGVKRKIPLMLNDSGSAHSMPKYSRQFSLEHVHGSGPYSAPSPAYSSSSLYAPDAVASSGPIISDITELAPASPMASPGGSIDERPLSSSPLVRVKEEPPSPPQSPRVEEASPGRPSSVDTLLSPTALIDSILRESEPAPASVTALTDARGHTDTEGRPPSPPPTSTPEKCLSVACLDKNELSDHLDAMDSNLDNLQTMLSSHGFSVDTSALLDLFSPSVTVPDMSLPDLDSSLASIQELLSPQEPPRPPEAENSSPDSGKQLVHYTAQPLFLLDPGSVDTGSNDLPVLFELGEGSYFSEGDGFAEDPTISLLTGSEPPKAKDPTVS
# Outline: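 Liver-derived HepG2 cells carry transiently introduced multiple reporter units governed by cis promoters. Reporter RNA measured 24 h post-dose through reverse transcription, PCR amplification, fluorescent labelling and capillary electrophoresis, normalised to DMSO.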
# [8] = ATG_MRE_CIS: Attagene CIS-FACTORIAL HepG2 Assay for human Metal Responsive Element (MRE) (AID 2282954); settings: HepG2 MRE cis-reporter transcription, Attagene multiplex; actives raise or lower the signal
# Outline: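 Cells were transfected with cis-promoter reporter transcription units, then dosed for 24 h. RNA was reverse-transcribed, amplified, fluorescently labelled and resolved by capillary electrophoresis, and activity was fitted in both directions relative to DMSO.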
# [9] = ATG_PBREM_CIS: Attagene CIS-FACTORIAL HepG2 Assay for human Phenobarbital-responsive Enhancer Module (PBREM) (AID 2282955); settings: HepG2 PBREM cis-reporter, Attagene multiplexed transcription; actives raise or lower the signal
# Outline: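 Readout: reporter mRNA, fluorescent RT-PCR fragments separated by capillary electrophoresis. System: HepG2 transiently transfected with cis-regulated reporter units. Exposure: 24 h. Analysis: bidirectional, DMSO baseline.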
# [10] = biological target: Paired box protein Pax-6 (Homo sapiens) (UniProt P26367); assay: ATG_Pax6_CIS: Attagene CIS-FACTORIAL HepG2 Assay for human Paired Box 6 (PAX6) (AID 2282956); settings: HepG2 CIS-FACTORIAL PAX6 reporter transcription, RNA readout; actives raise or lower the signal
# Chain of Paired box protein Pax-6 (Homo sapiens) (P26367 whole entry, looked up): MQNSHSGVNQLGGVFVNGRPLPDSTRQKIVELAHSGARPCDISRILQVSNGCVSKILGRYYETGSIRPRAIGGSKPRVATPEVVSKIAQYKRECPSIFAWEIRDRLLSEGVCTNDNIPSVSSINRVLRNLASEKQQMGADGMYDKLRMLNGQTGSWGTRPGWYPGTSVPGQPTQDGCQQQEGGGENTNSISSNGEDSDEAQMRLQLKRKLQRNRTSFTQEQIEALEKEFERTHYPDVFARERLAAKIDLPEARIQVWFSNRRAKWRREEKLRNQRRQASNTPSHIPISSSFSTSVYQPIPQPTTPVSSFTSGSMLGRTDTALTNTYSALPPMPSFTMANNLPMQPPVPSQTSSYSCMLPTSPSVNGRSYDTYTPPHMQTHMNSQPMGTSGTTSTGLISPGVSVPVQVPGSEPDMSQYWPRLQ
# Outline: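 Values derive from bidirectional curve fitting of reporter mRNA signal relative to DMSO. HepG2 cells bearing transfected cis-regulated MRTUs were exposed for 24 h; transcripts were read by RT-PCR and capillary electrophoresis.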
# [11] = ATG_PXRE_CIS: Attagene CIS-FACTORIAL HepG2 Assay for human Pregnane X Receptor Element (PXRE) (AID 2282957); settings: HepG2 Attagene CIS-FACTORIAL PXRE reporter, mRNA; actives raise or lower the signal
# Outline: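 Read-out: fluorescence of reporter-specific RT-PCR products resolved by capillary electrophoresis, fitted bidirectionally relative to DMSO. Human HepG2 liver cells carried transfected cis-promoter reporter units and were exposed to chemicals for 24 h.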
# [12] = ATG_RORE_CIS: Attagene CIS-FACTORIAL HepG2 Assay for human RAR-related Orphan Receptor Element (RORE) (AID 2282959); settings: HepG2 Attagene cis-factorial RORE reporter, mRNA; actives raise or lower the signal
# Outline: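 Measured here: transcript induction of a cis-regulated reporter in HepG2 cells transiently transfected via FuGene 6. After 24 h, RNA was processed by RT-PCR and fluorescent capillary electrophoresis; DMSO defined baseline activity.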
# [13] = ATG_Sox_CIS: Attagene CIS-FACTORIAL HepG2 Assay for human SRY-box transcription factor (SOX) (AID 2282960); settings: HepG2 Attagene cis-factorial SOX reporter, mRNA; actives raise or lower the signal
# Outline: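 Using transiently transfected HepG2 cells, reporter transcription driven by cis elements was assessed 24 h after dosing. Signal was fluorescence of capillary-separated RT-PCR products, with DMSO defining baseline activity.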
# [14] = biological target: Transcription factor Sp1 (Homo sapiens) (UniProt P08047); assay: ATG_Sp1_CIS: Attagene CIS-FACTORIAL HepG2 Assay for human Specificity Protein 1 (Sp1) (AID 2282961); settings: HepG2 Sp1 cis-reporter transcription, actives raise or lower the signal
# Chain of Transcription factor Sp1 (Homo sapiens) (P08047 whole entry, looked up): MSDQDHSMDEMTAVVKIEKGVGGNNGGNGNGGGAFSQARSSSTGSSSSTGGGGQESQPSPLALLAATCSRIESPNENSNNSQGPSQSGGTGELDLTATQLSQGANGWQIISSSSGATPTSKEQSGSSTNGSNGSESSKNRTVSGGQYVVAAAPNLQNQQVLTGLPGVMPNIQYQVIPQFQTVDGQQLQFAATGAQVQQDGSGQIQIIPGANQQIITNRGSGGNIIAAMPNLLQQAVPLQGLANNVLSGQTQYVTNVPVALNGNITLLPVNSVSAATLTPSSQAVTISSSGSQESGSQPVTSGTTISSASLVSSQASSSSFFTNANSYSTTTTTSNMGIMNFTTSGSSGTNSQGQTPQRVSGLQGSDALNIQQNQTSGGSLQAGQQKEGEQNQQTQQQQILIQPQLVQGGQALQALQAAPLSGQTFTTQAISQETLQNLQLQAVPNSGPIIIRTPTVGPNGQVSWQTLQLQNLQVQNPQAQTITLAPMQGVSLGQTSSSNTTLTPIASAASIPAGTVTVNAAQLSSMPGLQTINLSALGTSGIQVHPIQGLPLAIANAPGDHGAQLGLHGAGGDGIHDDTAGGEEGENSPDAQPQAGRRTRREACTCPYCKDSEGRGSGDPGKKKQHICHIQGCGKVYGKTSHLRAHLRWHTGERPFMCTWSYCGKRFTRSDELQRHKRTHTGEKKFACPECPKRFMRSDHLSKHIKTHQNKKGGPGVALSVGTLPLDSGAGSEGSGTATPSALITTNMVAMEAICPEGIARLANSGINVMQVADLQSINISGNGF
# Outline: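 After transient transfection of HepG2 cells with cis-promoter reporter units and 24 h chemical treatment, reporter transcripts were quantified by RT-PCR and capillary electrophoresis fluorescence. Gain- and loss-of-signal fitted against DMSO.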
# [15] = ATG_SREBP_CIS: Attagene CIS-FACTORIAL HepG2 Assay for human Sterol Regulatory Element Binding (SREBP) (AID 2282962); settings: HepG2 Attagene cis-factorial SREBP reporter, mRNA; actives raise or lower the signal
# Outline: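 Values derive from bidirectional curve fitting with DMSO as baseline. The underlying measurement is reporter mRNA from cis-element-regulated units in transiently transfected HepG2, quantified by RT-PCR and capillary electrophoresis after 24 h exposure.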
# [16] = biological target: Signal transducer and activator of transcription 3 (Homo sapiens) (UniProt P40763); assay: ATG_STAT3_CIS: Attagene CIS-FACTORIAL HepG2 Assay for human Signal Transducer and Activator of Transcription 3 (STAT3) (AID 2282963); settings: HepG2, Attagene cis-factorial STAT3 reporter transcription; actives raise or lower the signal
# Chain of Signal transducer and activator of transcription 3 (Homo sapiens) (P40763 whole entry, looked up): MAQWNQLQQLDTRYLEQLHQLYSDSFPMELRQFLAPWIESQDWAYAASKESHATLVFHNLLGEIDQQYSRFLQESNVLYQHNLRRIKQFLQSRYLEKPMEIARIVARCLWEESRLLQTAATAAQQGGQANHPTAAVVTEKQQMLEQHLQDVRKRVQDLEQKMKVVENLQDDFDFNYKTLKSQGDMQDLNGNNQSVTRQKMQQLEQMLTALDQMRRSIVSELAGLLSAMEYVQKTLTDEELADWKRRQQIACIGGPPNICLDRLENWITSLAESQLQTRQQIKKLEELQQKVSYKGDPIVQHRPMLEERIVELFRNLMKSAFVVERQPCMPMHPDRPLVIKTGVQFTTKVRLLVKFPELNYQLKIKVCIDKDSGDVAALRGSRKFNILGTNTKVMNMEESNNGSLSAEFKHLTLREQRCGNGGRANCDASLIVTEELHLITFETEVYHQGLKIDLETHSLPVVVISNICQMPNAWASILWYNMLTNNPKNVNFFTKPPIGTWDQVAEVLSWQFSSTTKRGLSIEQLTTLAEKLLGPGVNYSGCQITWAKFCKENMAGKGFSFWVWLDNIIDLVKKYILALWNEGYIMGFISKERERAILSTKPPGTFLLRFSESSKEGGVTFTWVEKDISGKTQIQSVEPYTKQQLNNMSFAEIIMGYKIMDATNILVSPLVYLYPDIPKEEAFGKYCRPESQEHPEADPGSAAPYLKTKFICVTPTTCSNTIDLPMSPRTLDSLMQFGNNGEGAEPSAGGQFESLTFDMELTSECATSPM
# Outline: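 HepG2, MRTU-transfected, 24 h dosing. RNA → RT → PCR → FAM label → HpaI → CE. Bidirectional fit vs DMSO.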
# [17] = ATG_TA_CIS: Attagene CIS-FACTORIAL HepG2 Assay for human TA Basal Promoter (AID 2282964); settings: HepG2 Attagene CIS-factorial TA basal promoter reporter; actives raise or lower the signal
# Outline: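 Background internal-marker endpoint from a 52-component HepG2 cis-reporter panel. Cells treated 24 h; reporter transcripts quantified via RT-PCR and CE fluorescence against DMSO baseline.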
# [18] = ATG_TCF_b_cat_CIS: Attagene CIS-FACTORIAL HepG2 Assay for human T-Cell-Factor with beta-catenin (TCF/b-cat) (AID 2282965); settings: HepG2 TCF/beta-catenin cis-reporter transcription, actives raise or lower the signal
# Outline: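 In this cis-format system, transfected HepG2 cells report endogenous transcription factor activity. Readout after 24 h exposure is reporter transcript abundance from RT-PCR and capillary electrophoresis, analysed for gain or loss of signal versus DMSO.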
# [19] = ATG_ISRE_CIS: Attagene CIS-FACTORIAL HepG2 Assay for human Interferon Regulatory Factor 1 (IRF1) binding to an Interferon-Stimulated Response Element (ISRE) (AID 2282948); settings: HepG2 ISRE cis-reporter (Attagene), mRNA transcription readout; actives raise or lower the signal
# Outline: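 Signal reflects induction or loss of ISRE-linked reporter mRNA in transiently transfected HepG2 cells after a 24 h treatment, detected by fluorescent RT-PCR fragments on capillary electrophoresis and normalised to DMSO.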
# [20] = ATG_PPRE_CIS: Attagene CIS-FACTORIAL HepG2 Assay for human Peroxisome Proliferator-activated Response Element (PPRE) (AID 2282958); settings: HepG2 PPRE cis-element reporter, Attagene transcription factor profiling; actives raise or lower the signal
# Outline: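 After human HepG2 hepatoma cells were transiently transfected with cis-promoter reporter constructs, they were exposed to test chemicals for 24 hours. Reporter RNA was then reverse-transcribed, PCR-amplified, FAM-labeled, HpaI-digested and quantified by capillary electrophoresis.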
compound,measurement,setting,value
CC(C)(OOC(C)(C)c1ccccc1)c1ccccc1,outcome,[1],inactive
same,AC50,[2],78.3 µM (active)
same,outcome,[3],inactive
same,outcome,[4],inactive
same,outcome,[5],inactive
same,AC50,[6],100 µM (active)
same,outcome,[7],inactive
same,AC50,[8],64 µM (active)
same,AC50,[9],25.3 µM (active)
same,outcome,[10],inactive
same,AC50,[11],25 µM (active)
same,outcome,[12],inactive
same,outcome,[13],inactive
same,AC50,[14],45.4 µM (active)
same,AC50,[15],62.9 µM (active)
same,AC50,[16],100 µM (active)
same,outcome,[17],inactive
same,outcome,[18],inactive
Clc1ccc(C(c2ccc(Cl)cc2)C(Cl)(Cl)Cl)cc1,outcome,[1],inactive
same,outcome,[2],inactive
same,AC50,[19],62.2 µM (active)
same,outcome,[3],inactive
same,outcome,[4],inactive
same,outcome,[5],inactive
same,outcome,[6],inactive
same,outcome,[7],inactive
same,AC50,[8],100 µM (active)
same,outcome,[10],inactive
same,AC50,[11],4.13 µM (active)
same,outcome,[20],inactive
same,outcome,[12],inactive
same,AC50,[14],100 µM (active)
same,outcome,[15],inactive
same,outcome,[16],inactive
same,outcome,[17],inactive
same,outcome,[18],inactive
c1ccc(NNc2ccccc2)cc1,outcome,[1],inactive
same,outcome,[2],inactive
same,outcome,[3],inactive
same,outcome,[4],inactive
same,outcome,[5],inactive
same,outcome,[6],inactive
same,outcome,[7],inactive
same,outcome,[8],inactive
same,outcome,[10],inactive
same,outcome,[11],inactive
same,outcome,[12],inactive
same,outcome,[13],inactive
same,outcome,[14],inactive
same,outcome,[15],inactive
same,outcome,[16],inactive
same,outcome,[17],inactive
same,outcome,[18],inactive
OCCCl,outcome,[1],inactive
same,outcome,[2],inactive
same,outcome,[19],inactive
same,outcome,[3],inactive
same,outcome,[5],inactive
same,outcome,[6],inactive
same,outcome,[7],inactive
same,outcome,[8],inactive
same,outcome,[9],inactive
same,outcome,[10],inactive
same,outcome,[11],inactive
same,outcome,[12],inactive
same,outcome,[14],inactive
same,outcome,[15],inactive
same,outcome,[16],inactive
same,outcome,[17],inactive
same,outcome,[18],inactive
CN(C)[C@@H]1C(=O)C(C(N)=O)=C(O)[C@@]2(O)C(=O)C3=C(O)c4c(O)cccc4[C@@](C)(O)[C@H]3C[C@@H]12,outcome,[1],inactive
same,outcome,[2],inactive
same,outcome,[19],inactive
same,outcome,[3],inactive
same,outcome,[4],inactive
same,outcome,[6],inactive
same,outcome,[7],inactive
same,outcome,[8],inactive
same,outcome,[9],inactive
same,outcome,[10],inactive
same,AC50,[11],27.6 µM (active)
same,outcome,[14],inactive
same,outcome,[15],inactive
same,outcome,[16],inactive
same,outcome,[17],inactive
same,outcome,[18],inactive
Clc1ccccc1Cl,outcome,[1],inactive
same,outcome,[2],inactive
same,outcome,[19],inactive
same,outcome,[3],inactive
same,outcome,[5],inactive
same,outcome,[6],inactive
same,outcome,[7],inactive
same,outcome,[8],inactive
same,outcome,[9],inactive
same,outcome,[10],inactive
same,outcome,[11],inactive
same,outcome,[20],inactive
same,outcome,[12],inactive
same,outcome,[13],inactive
same,outcome,[14],inactive
same,outcome,[15],inactive
same,outcome,[16],inactive
same,outcome,[17],inactive
CCC[CH2][Sn]([Cl])([CH2]CCC)[CH2]CCC,AC50,[1],0.0138 µM (active)
same,outcome,[2],inactive
same,AC50,[19],0.611 µM (active)
same,outcome,[3],inactive
same,outcome,[4],inactive
same,outcome,[5],inactive
same,outcome,[6],inactive
same,AC50,[7],0.667 µM (active)
same,AC50,[8],0.778 µM (active)
same,outcome,[9],inactive
same,AC50,[10],0.678 µM (active)
same,outcome,[11],inactive
same,outcome,[12],inactive
same,outcome,[13],inactive
same,AC50,[14],0.412 µM (active)
same,outcome,[15],inactive
same,outcome,[16],inactive
same,AC50,[17],0.698 µM (active)
same,AC50,[18],0.591 µM (active)
